# Measured values taken from PubChem BioAssay (NCI).
# This is part of a sample that, as a whole, favours compounds with a hit. Of some 83,000 tested, about 20% had one in any assay.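 The test compound was applied at a single concentration to cells in 96-well plates for 48 hours, and percent growth was recorded.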 Unmarked numbers belong to inactive results. The source made the active and inactive calls. How the source made its calls: active means growth percent below 10; inactive means the rest.
# Columns and labels:
# Test in all cases: NCI-60 one-dose screen, 48 h (100 = growth as untreated, 0 = no growth, -100 = all killed)
# Settings in all cases: 10 µM unless noted
# SR leukemia = test system: SR leukemia
# RPMI-8226 leukemia = test system: RPMI-8226 leukemia
# OVCAR-8 ovarian = test system: OVCAR-8 ovarian
# OVCAR-4 ovarian = test system: OVCAR-4 ovarian
# SK-OV-3 ovarian = test system: SK-OV-3 ovarian
# IGROV1 ovarian = test system: IGROV1 ovarian
# OVCAR-3 ovarian = test system: OVCAR-3 ovarian
# HS 578T breast = test system: HS 578T breast
# NCI/ADR-RES ovarian = test system: NCI/ADR-RES ovarian
# OVCAR-5 ovarian = test system: OVCAR-5 ovarian
SMILES,growth (SR leukemia),growth (RPMI-8226 leukemia),growth (OVCAR-8 ovarian),growth (OVCAR-4 ovarian),growth (SK-OV-3 ovarian),growth (IGROV1 ovarian),growth (OVCAR-3 ovarian),growth (HS 578T breast),growth (NCI/ADR-RES ovarian),growth (OVCAR-5 ovarian)
COc1ccc(NC(=O)CSc2nnc(-c3ccc(-c4nc5ccc(Cl)cc5[nH]4)cc3)o2)cc1,18.5%,46.3%,2.41% (active),33.8%,55%,59.6%,41%,24.7%,48%,
COc1cc(/C=C/C(=O)c2cnn(-c3cc(=O)[nH]c4ccccc34)c2C)cc(OC)c1OC,-3.34% (active),-11.6% (active),-18.1% (active),39.4%,9.66% (active),,8.06% (active),35.5%,42.2%,-3.98% (active)
O=C1/C(=C/c2cccc3c2OCO3)Cc2c(F)cc(Br)cc21,104%,106%,113%,105%,113%,,98.6%,115%,108%,109%
CN(C)CCOc1ccc(C(=O)C2[C@H](c3ccc(Cl)cc3)[C@@H](c3ccccc3)NC23C(=O)Nc2ccc(Cl)cc23)cc1 (stereo partly specified),-77.4% (active),-43.6% (active),-67.9% (active),-91.5% (active),-86.4% (active),,-51.4% (active),-29.4% (active),-90.7% (active),-79.2% (active)
Nc1nnc(CS(=O)(=O)c2ccccc2)s1,108%,103%,97.4%,121%,104%,101%,104%,86%,104%,
S=C(Nc1ccc(OCc2nc3ccc(Cl)cc3[nH]2)cc1)NC1CCCCC1,-27.3% (active),-13.1% (active),-10% (active),10.6%,29.2%,7.22% (active),-3.28% (active),14.8%,-14.8% (active),
S=C(NCCc1ccccc1)Nc1ccc(OCc2nc3ccc(Cl)cc3[nH]2)cc1,-7.42% (active),7.74% (active),39.7%,32.1%,77.2%,,34.9%,38.4%,11.7%,30.5%
CC(Nc1ncnc2ccc(-c3ccc4oc(N)nc4c3)cc12)c1ccccc1 (stereo unspecified),-53.7% (active),-17.9% (active),-40.7% (active),-85.8% (active),-22.2% (active),-77.5% (active),-19.5% (active),-31.7% (active),-18.7% (active),
CC[C@]12C=CCN3CC[C@]4(C(=C(C(=O)OC)C1)Nc1cc(OC)c([C@@H]5[C@H]6O[C@H]6[C@@]6(CC)CC(C(=O)OC)=C7Nc8cc(OC)ccc8[C@@]78CCN5[C@@H]68)cc14)[C@@H]32,5.93% (active),24.2%,53.1%,59.8%,116%,64%,55.8%,87.2%,80.8%,
Cc1ccc(C(=O)Nc2cc(-n3cnc(F)c3)cc(C(F)(F)F)c2)cc1C#Cc1cnc2cccnn12,18.6%,33.1%,66.8%,77.4%,114%,71.5%,119%,35.8%,57.2%,
COC(=O)c1c(C(=O)OC)c2ccc3c4ccccc4ccc3n2c1C(=O)OC,94.6%,104%,107%,100%,109%,,75.8%,92.7%,112%,106%
O=C(N/N=C/c1occc1Br)c1[nH]c2ccc(Br)cc2c1-c1ccccc1,-9.6% (active),-4.48% (active),-51.7% (active),-87% (active),-85.3% (active),-92.8% (active),-73.7% (active),-28.4% (active),-53.5% (active),
O=C(Nc1nc2ccc([N+](=O)[O-])cc2s1)Nc1ccccc1F,15.1%,-19.2% (active),15.1%,16.6%,-14.2% (active),21.7%,24.6%,0.171% (active),7.3% (active),
COc1ccc(NC(=O)Nc2nc3ccc([N+](=O)[O-])cc3s2)cc1,5.15% (active),-2.91% (active),17.1%,15.2%,58.6%,,18%,5.84% (active),-1.49% (active),60.4%
Cc1ccccc1NC(=O)c1cccc(NC(=O)CCl)c1,16.4%,26%,46.3%,73.7%,81.3%,,49%,78%,38.9%,70.4%
CCOC(=O)/C(F)=C/C1CC1CCc1ccc(OCC)cc1 (stereo unspecified),78.6%,99.3%,101%,94.8%,75.3%,,103%,94.5%,101%,108%
Cc1ccc2c(c1)/C(=C/C(=O)c1cc3ccccc3oc1=O)C(=O)N2,6.51% (active),36.7%,54.9%,53.9%,100%,,-0.742% (active),78%,65.9%,77.4%
c1ccc(CSc2nnc(-c3ccc4nc(-c5ccccc5)[nH]c4c3)o2)cc1,63.6%,36.7%,-23.2% (active),-43.7% (active),87%,,27.4%,-1.88% (active),-40.3% (active),75.3%
Oc1cncc(-c2ccc3ncnc(N4CCc5cc(F)c(Cl)cc54)c3c2)c1,42.5%,55.2%,37.4%,40.6%,54.3%,5.56% (active),58%,18.1%,61.9%,
COc1cc(NC(=O)C(C)C)ccc1C(=O)NC(=S)Nc1ccc(S(N)(=O)=O)cc1,111%,107%,79.3%,98.5%,112%,97.2%,92%,86.2%,102%,
Nc1cc2ccccc2c(=O)n1NC(=O)c1ccccc1,84.3%,94.2%,104%,98.6%,93.5%,,70.6%,91.4%,102%,107%
COc1ccc(-c2cc(C(=O)OCc3ccc(Br)cc3)nn2-c2ccc(S(C)(=O)=O)cc2)cc1OC,62.8%,52.8%,87.3%,73.3%,83.7%,,80.3%,65.4%,78.3%,97.8%
CCN1C(=O)N(CC)C2NNC(Sc3c(C(=O)O)c4ccccc4n(CC(C)C)c3=O)=NC21 (stereo unspecified),11.1%,8.29% (active),11.8%,67%,40.6%,,4% (active),-2.68% (active),-27.6% (active),24.2%
Cc1nn(-c2ccccc2)c2nc(C)n(C(=O)N/N=C/c3ccccc3)c(=O)c12,115%,103%,101%,101%,95.5%,,118%,84.3%,100%,101%
O=C(c1cc2cc(OCCCN3CCC3)ccc2[nH]1)N1C[C@@H](CCl)c2c1cc(OCc1ccccc1)c1ccccc21,-9.25% (active),-37.1% (active),-37.6% (active),-57.7% (active),-9.06% (active),-53.8% (active),-29.5% (active),-8.06% (active),-34.9% (active),
CCCCCCCCc1ccc(C(=O)Nc2ccc(C)cc2C(=O)O)cc1,90%,63.5%,94.1%,99.8%,100%,83.9%,94%,105%,94.1%,
CC(=O)C[n+]1cccc2c3ccccc3ccc21,66.3%,64%,81.5%,63.8%,96.1%,,70%,102%,107%,103%
O=C(N/N=C/c1c[nH]c2ccccc12)Nc1ccccc1Cl,5.61% (active),7.68% (active),-7.94% (active),53.9%,15.4%,,-28.4% (active),8.49% (active),-9.92% (active),23.1%
ClC(Cn1ncc2c(Nc3cccc(Br)c3)nc(SCCN3CCOCC3)nc21)c1ccc(Br)cc1 (stereo unspecified),-26.7% (active),1.13% (active),10.2%,34.6%,19.4%,,33.2%,-19.9% (active),0.769% (active),18.1%
